For 22 compounds, Potency and outcome results are on record in PubChem BioAssay (NCATS).

Values joined by “and” are separate entries in the source; they are usually repeats but may differ in a detail not shown here. Equal entries are not always repeated. Inconclusive results are not listed. Where a structure was tested more than once in an assay, its records may differ in their call. Active and inactive are the calls of the source. Unless noted, calls come from the whole dose curve; as a rule, active = well fitted curve in the direction sought with a large enough effect; inconclusive = small, poorly fitted or top-dose-only effect, or another doubt; inactive = no such curve, though single readings can be large; an effect the other way counts as inactive or inconclusive.

Assay [1] can be described thus: P-glycoprotein substrates identified in KB-8-5-11 adenocarcinoma cell line, qHTS therapeutic library screen (AID 1346987). Note: nearly all actives have a fitted effect of over 65% in size. Note: potency is the fitted concentration of half-maximal effect. The note with it: outcome: dose series up to 44.5 µM unless noted. The gist of the method:
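Steps: plate 500 KB-8-5-11 cells/well in DMEM + 10% FCS (colchicine removed); pin compounds in dose-response; incubate 72 h, 37 degree C, 5% CO2; add CellTiter-Glo, 5 min; read luminescence.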

Assay [2] can be described thus: Natriuretic polypeptide receptor (hNpr1) antagonism - Pilot counterscreen GloSensor control cell line (AID 1347045; calls by dose curve; note: potency is the fitted concentration of half-maximal effect). The method, boiled down:
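Luminescence was read before and 20 min after adding 50 uM SNP, which stimulates soluble guanylyl cyclase. The HEK293 cells expressing the GloSensor cGMP sensor had been preloaded with 2% reagent for 2 h and treated with compound.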
(Counterscreens check selectivity or assay interference.)

For assay [3], the target named is Atrial natriuretic peptide receptor 1 (Homo sapiens) (UniProt P16066). As to the kind of experiment: Natriuretic polypeptide receptor (hNpr1) antagonism - Pilot screen (AID 1347049; calls by dose curve;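 note: agonist-evoked cGMP luminescence read 20 min after hNppA addition; series mostly up to about 58 µM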). The gist of the method: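 HEK293 cells co-expressing hNpr1 and the GloSensor pGS-40F cGMP luciferase sensor were preloaded with 2% GloSensor reagent for 2 h. Compounds were added for 30 min at room temperature, then cells were stimulated with 0.1 nM hNppA for 20 min before luminescence readout.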

The target in assay [4] is Atrial natriuretic peptide receptor 2 (Homo sapiens) (UniProt P20594). As to the kind of experiment: Natriuretic polypeptide receptor (hNpr2) antagonism - Pilot subtype selectivity assay (AID 1347050; calls by dose curve; note: potency is the fitted concentration of half-maximal effect). The gist of the method:
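cGMP-sensor HEK293/hNpr2 cells; 2% GloSensor reagent 2 h RT; compounds 30 min; baseline luminescence read; 1 nM hNppC agonist 20 min RT; final luminescence read by CCD camera. Antagonism = reduced post-agonist signal.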

The nature of assay [5]: NS1 protein of Zika virus - qHTS assay to identify small molecule inhibitors in human HEK 293 cells (AID 1347053). Note: nearly all actives have a fitted effect of over 55% in size. Note: potency is the fitted concentration of half-maximal effect. The gist of the method:
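Inhibition of NS1 expression was scored in HEK 293 cells given compound 1 h ahead of MR766 virus (MOI = 0.5). Following 24 h at 37 C, two anti-NS1 antibodies generated a TR-FRET signal, scaled between uninfected and infected controls.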
(In general: In qHTS, concentration-response curves come from the screen itself.)

Assay [6] deals with T1, Tyrosine-protein phosphatase non-receptor type substrate 1 (Homo sapiens) + Leukocyte surface antigen CD47 (Homo sapiens) (UniProt P78324+Q08722). Kind of assay: CD47-SIRPalpha protein protein interaction - LANCE assay qHTS validation (AID 1347057; active = well fitted curve in the direction sought with a large enough effect in the signal ratio, with a control signal flat, not every such curve was filed as active; the % refers to the signal ratio; note: series mostly up to about 38 µM). The gist of the method: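 First, His-tagged CD47 and Eu-labelled anti-His antibody met the compound for 30 min; next, site-specifically biotinylated SIRPalpha was added for 30 min; finally streptavidin-APC was added before reading the TR-FRET ratio.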

Assay [7] addresses T1, Tyrosine-protein phosphatase non-receptor type substrate 1 (Homo sapiens) + Leukocyte surface antigen CD47 (Homo sapiens). As to the kind of experiment: CD47-SIRPalpha protein protein interaction - HTRF assay qHTS validation (AID 1347058; active = well fitted curve in the direction sought with a large enough effect in the signal ratio, not every such curve was filed as active; the % refers to the signal ratio; note: series mostly up to about 38 µM). The gist of the method:
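TR-FRET read (Ch1/Ch2 ratio) of soluble extracellular CD47 and Avi-biotinylated SIRPalpha domains in PBS pH 7.4 with 0.05% IGEPAL; 7-point compound titration. Sequential 30 min room-temperature steps; non-biotinylated SIRPalpha as control inhibitor.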
For orientation: In TR-FRET formats the signal depends on donor and acceptor labels being close together.

For assay [8] the target is unchanged. Kind of assay: CD47-SIRPalpha protein protein interaction - Alpha assay qHTS validation (AID 1347059). The gist of the method: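 Soluble extracellular domains: Avi-tag biotinylated SIRPalpha (25 nM) preincubated 30 min RT with compound, then 6His-CD47 (12.5 nM) 30 min; Ni-NTA acceptor and streptavidin donor beads (10 ug/mL) 30 min, AlphaScreen read. PBS pH 7.4, 0.05% IGEPAL.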

The target in assay [9] is Parathyroid hormone/parathyroid hormone-related peptide receptor (Homo sapiens) (UniProt Q03431). As to the kind of experiment: qHTS for PTHR1 Agonists: Optimization Screen against the NCGC LOPAC library (AID 1347079).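 Note: GloSensor cAMP luminescence in HEK-293 GP2 cells expressing human PTHR1 with IBMX.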 The gist of the method:
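Agonist readout: GloSensor cAMP luminescence, read after 15 min at room temperature. HEK-293-derived GP2 line carries PTHR1; compounds tested as a titration for 1 hr at 37C in presence of IBMX. M-PTH (1-15) served as control.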

Assay [10] is described as follows: qHTS of pediatric cancer cell lines to identify multiple opportunities for drug repurposing: Primary screen for TC32 cells (AID 1347089). Note: nearly all actives have a fitted effect of over 60% in size. The method, boiled down: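 A viability screen of TC32 cells was run over 48 h, with primary MIPE doses spanning 0.78 nM–46 µM and NPC doses 0.59 nM–46 µM. ATP luminescence (CellTiter-Glo) served as the read-out.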

Sequence of Parathyroid hormone/parathyroid hormone-related peptide receptor (Homo sapiens) (Q03431 whole entry, looked up): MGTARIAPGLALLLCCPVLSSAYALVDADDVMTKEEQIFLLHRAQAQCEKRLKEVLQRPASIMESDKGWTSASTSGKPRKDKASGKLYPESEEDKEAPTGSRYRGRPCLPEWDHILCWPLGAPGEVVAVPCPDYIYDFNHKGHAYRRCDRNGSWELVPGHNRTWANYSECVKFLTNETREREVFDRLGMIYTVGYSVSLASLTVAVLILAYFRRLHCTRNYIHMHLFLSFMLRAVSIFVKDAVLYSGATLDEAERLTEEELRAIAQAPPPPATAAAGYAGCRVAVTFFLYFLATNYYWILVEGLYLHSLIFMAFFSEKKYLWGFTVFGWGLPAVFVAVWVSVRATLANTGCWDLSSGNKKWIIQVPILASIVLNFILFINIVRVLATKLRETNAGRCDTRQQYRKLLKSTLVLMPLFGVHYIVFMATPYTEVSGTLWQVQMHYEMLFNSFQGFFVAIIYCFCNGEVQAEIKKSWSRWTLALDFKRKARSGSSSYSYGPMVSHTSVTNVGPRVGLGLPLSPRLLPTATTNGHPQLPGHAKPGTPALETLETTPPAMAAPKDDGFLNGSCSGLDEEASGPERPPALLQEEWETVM
Sequence of Atrial natriuretic peptide receptor 2 (Homo sapiens) (P20594 whole entry, looked up): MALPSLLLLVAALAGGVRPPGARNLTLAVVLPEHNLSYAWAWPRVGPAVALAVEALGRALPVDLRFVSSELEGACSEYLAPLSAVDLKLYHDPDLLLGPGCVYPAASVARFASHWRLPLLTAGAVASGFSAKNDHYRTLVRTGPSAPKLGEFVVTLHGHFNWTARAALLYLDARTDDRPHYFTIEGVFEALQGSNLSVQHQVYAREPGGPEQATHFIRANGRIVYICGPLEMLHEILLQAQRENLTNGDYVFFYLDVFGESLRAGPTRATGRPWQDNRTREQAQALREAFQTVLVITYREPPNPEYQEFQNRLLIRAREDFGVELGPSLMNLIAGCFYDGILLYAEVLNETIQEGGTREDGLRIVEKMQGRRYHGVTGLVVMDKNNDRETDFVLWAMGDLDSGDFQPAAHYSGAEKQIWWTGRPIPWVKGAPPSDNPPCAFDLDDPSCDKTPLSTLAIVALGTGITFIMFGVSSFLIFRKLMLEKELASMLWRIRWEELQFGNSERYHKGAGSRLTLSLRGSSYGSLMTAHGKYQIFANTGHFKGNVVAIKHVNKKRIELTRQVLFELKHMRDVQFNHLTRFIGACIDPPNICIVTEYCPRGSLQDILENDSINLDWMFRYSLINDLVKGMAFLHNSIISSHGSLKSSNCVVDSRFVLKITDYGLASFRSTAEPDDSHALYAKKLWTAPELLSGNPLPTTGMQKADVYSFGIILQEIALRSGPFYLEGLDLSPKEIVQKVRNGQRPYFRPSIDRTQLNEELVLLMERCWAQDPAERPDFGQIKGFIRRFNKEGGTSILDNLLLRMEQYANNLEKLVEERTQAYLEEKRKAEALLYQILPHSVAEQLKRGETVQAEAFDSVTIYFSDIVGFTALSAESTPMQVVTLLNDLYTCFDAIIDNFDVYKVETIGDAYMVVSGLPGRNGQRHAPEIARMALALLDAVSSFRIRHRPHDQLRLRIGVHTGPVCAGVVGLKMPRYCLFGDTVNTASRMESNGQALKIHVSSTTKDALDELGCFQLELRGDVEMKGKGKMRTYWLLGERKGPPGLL
T1 sequence (P78324 whole entry, looked up): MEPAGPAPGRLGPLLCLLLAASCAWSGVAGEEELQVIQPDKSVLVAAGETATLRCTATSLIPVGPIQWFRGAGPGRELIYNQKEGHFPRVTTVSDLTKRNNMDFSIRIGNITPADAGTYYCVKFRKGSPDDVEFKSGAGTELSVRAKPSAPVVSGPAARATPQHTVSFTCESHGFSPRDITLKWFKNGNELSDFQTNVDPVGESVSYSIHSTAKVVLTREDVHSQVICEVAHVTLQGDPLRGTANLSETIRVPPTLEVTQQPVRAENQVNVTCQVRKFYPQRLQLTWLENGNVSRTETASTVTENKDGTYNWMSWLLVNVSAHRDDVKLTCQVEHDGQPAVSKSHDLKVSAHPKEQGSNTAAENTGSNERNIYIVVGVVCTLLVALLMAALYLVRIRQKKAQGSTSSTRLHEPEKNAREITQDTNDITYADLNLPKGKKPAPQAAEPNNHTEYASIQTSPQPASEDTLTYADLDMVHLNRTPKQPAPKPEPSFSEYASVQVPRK
T1 sequence (Q08722 whole entry, looked up): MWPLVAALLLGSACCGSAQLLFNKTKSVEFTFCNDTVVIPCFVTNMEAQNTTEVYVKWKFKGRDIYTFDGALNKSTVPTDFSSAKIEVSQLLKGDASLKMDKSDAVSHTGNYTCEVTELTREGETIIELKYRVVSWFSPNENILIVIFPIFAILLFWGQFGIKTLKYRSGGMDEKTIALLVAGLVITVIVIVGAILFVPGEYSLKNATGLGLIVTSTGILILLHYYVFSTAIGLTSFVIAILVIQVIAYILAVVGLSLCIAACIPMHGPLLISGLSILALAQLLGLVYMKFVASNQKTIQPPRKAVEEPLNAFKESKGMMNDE
Sequence of Atrial natriuretic peptide receptor 1 (Homo sapiens) (P16066 whole entry, looked up): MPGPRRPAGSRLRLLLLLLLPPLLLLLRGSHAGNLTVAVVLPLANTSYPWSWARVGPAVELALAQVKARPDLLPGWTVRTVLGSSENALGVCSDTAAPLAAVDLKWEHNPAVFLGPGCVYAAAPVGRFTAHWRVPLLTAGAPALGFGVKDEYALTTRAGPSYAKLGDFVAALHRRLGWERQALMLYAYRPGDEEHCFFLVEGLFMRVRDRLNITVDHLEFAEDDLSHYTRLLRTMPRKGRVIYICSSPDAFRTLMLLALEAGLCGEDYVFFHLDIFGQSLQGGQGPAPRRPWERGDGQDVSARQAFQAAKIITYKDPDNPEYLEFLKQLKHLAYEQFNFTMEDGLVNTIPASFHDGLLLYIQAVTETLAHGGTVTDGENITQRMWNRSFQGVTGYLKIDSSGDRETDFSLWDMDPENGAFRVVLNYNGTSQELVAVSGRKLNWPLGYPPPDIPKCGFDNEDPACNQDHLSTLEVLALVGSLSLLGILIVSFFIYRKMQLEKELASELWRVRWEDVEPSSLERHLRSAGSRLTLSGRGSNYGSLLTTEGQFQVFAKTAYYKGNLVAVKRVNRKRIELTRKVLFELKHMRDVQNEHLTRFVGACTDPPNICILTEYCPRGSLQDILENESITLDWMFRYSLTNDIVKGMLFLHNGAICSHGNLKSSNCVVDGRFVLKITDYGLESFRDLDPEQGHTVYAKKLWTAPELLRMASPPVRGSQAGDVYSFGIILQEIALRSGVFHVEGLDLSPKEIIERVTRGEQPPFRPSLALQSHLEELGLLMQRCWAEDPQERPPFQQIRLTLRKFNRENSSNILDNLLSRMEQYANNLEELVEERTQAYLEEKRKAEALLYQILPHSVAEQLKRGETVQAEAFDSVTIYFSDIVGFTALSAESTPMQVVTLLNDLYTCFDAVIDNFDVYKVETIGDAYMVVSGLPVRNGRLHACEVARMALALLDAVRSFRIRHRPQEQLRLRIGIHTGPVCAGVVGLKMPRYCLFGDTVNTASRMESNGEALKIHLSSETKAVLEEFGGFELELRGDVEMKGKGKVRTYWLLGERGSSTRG

On to `O=C(CCCN1CCC(O)(c2ccc(Cl)cc2)CC1)c1ccc(F)cc1`, for which the Potency in assay [1] is 18.4 µM (active). Besides, the Potency result in assay [2], in [3], in [4], in [5], in assay [8] and in [9] was “inactive” in each case. Also, the Potency entry in assay [10] is “inactive”. Moreover, the outcome in assay [6] and in assay [7] was inactive.

For the compound `NC(=O)NO`, the Potency result in [1] is “inactive and 1.66 µM (active)”. The Potency result in assay [2], in assay [3], in assay [4], in assay [8] and in [9] was “inactive” each time. Besides, the outcome in assay [6] and in assay [7] was inactive.

In the case of `COc1ccccc1OCCNCC(O)COc1cccc2[nH]c3ccccc3c12` (stereo unspecified), the Potency entry in [1], in assay [2], in assay [3], in [4], in assay [5] and in [8] was “inactive” throughout. The Potency result in assay [9] and in assay [10] was “inactive” in each case. Moreover, the result in assay [6] and in assay [7] was inactive.

As to `O=c1c(-c2ccc(O)cc2)coc2cc(O)cc(O)c12`, the Potency result in [1], in [2], in [3], in assay [4], in assay [5] and in assay [8] was “inactive” each time. In addition, the Potency result in assay [9] and in [10] was “inactive” throughout. The outcome in assay [6] and in [7] was inactive.

Regarding `NCCCCCC(=O)O`, the Potency result in assay [1], in assay [2], in assay [3], in [4], in assay [5] and in [8] was “inactive” throughout. Further, the Potency entry in [9] and in assay [10] was “inactive” in each case. Also, the result in [6] and in assay [7] was inactive.

Take `NS(=O)(=O)c1cc2c(cc1Cl)NCNS2(=O)=O`: the Potency entry in assay [1], in assay [2], in assay [3], in assay [4], in [5] and in [8] was “inactive” each time. Besides, the Potency entry in assay [9] and in assay [10] was “inactive” in each case. For the same compound, the result in [6] and in assay [7] was inactive.

With `Cc1cc(C(C)(C)C)c(O)c(C)c1CC1=NCCN1`, the Potency result in [1], in [2], in assay [3], in assay [4], in [5] and in assay [8] was “inactive” each time. The Potency entry in assay [9] and in [10] was “inactive” throughout. Moreover, the outcome in assay [6] and in assay [7] was inactive.

Consider `CC(C)Cc1ccc(C(C)C(=O)O)cc1` (stereo unspecified), for which the Potency entry in assay [1], in assay [2], in assay [3], in assay [4], in [5] and in assay [8] was “inactive” throughout. Moreover, the Potency result in assay [9] and in assay [10] was “inactive” each time. Further, the outcome in assay [6] and in [7] was inactive.

Turning to `O=C(c1ccc(F)cc1)C1CCN(CCn2c(=O)[nH]c3ccccc3c2=O)CC1`, the Potency entry in assay [1], in [2], in [3], in assay [4], in [5] and in assay [8] was “inactive” throughout. The Potency result in [9] and in [10] was “inactive” each time. Also, the outcome in assay [6] and in assay [7] was inactive.

Regarding `CN(C)CCOC(c1ccccc1)c1ccccc1`, the Potency result in assay [1], in assay [2], in assay [3], in assay [4], in assay [5] and in assay [9] was “inactive” throughout. Further, the outcome in assay [6], in assay [7] and in assay [8] was inactive.

On to `CCOC(=O)c1ncn2c1CN(C)C(=O)c1cc(F)ccc1-2`, for which the Potency entry in assay [1], in assay [2], in assay [3], in [4], in [5] and in [8] was “inactive” each time. The Potency result in assay [9] and in assay [10] was “inactive” throughout. In addition, the result in [6] and in [7] was inactive.

On to `Nc1nc2c(ncn2COC(CO)CO)c(=O)[nH]1`, for which the Potency entry in assay [1] is “inactive and 16.6 µM (active)”. Further, the Potency entry in assay [2], in [3], in assay [4], in [5], in [8] and in assay [9] was “inactive” throughout. For the same compound, the Potency result in assay [10] was “inactive”. Besides, the result in assay [6] and in assay [7] was inactive.

Consider `CC(C)C(=O)Nc1ccc([N+](=O)[O-])c(C(F)(F)F)c1`, for which the Potency result in assay [1], in assay [3], in assay [4], in assay [5], in [8] and in assay [9] was “inactive” throughout. For the same compound, in [10], the Potency result is “inactive”. In addition, the result in [6] was inactive.

On to `Cc1cc(C(C)(C)C)cc(C)c1CC1=NCCN1`, for which the Potency result in assay [1], in assay [2], in [3], in [4], in assay [8] and in assay [9] was “inactive” in each case. The Potency result in assay [10] is “inactive”. Moreover, the result in [6] and in [7] was inactive.

For `CCc1cccc2c3c([nH]c12)C(CC)(CC(=O)O)OCC3` (stereo unspecified), the Potency entry in [1], in [2], in assay [3], in assay [4], in assay [8] and in assay [9] was “inactive” each time. The Potency result in assay [10] is “inactive”. The outcome in [6] and in assay [7] was inactive.

As to `CN(C)C(=O)C(CCN1CCC(O)(c2ccc(Cl)cc2)CC1)(c1ccccc1)c1ccccc1`, the Potency in assay [1] was 18.7 µM (active); in [2], 26.1 µM (active). For the same compound, the Potency entry in assay [3], in [5], in [8] and in assay [9] was “inactive” in each case. Besides, the result in [6] and in assay [7] was inactive.

`COc1ccc2c(c1)c(CC(=O)O)c(C)n2C(=O)c1ccc(Cl)cc1`: the Potency entry in [1], in assay [2], in assay [3], in assay [4], in assay [8] and in assay [9] was “inactive” each time. In assay [10], the Potency result is “inactive”. In addition, the result in [6] and in assay [7] was inactive.

In the case of `COc1ccccc1OCC(O)CN1CCN(CC(=O)Nc2c(C)cccc2C)CC1` (stereo unspecified), the Potency result in [1], in [2], in [3], in assay [4], in [8] and in [9] was “inactive” in each case. In assay [10], the Potency result is “inactive”. The outcome in [6] and in assay [7] was inactive.

Consider `CN1CCN(CCCN2c3ccccc3Sc3ccc(Cl)cc32)CC1`, for which the Potency in assay [1] was 23.5 µM (active); in [4], 18.5 µM (active); in [5] it was 23.5 µM (active) and inactive. Moreover, the Potency entry in assay [3], in assay [9] and in assay [10] was “inactive” each time. Also, the result in assay [6] and in [7] was inactive.

For the compound `CC[N+](CC)(CC)CCOc1cccc(OCC[N+](CC)(CC)CC)c1OCC[N+](CC)(CC)CC`, the Potency result in [1], in assay [3], in assay [4], in assay [9] and in [10] was “inactive” in each case.

Turning to `CC1COc2c(N3CCN(C)CC3)c(F)cc3c(=O)c(C(=O)O)cn1c23` (stereo unspecified), the Potency entry in [1], in assay [3], in assay [4], in [9] and in assay [10] was “inactive” throughout.

Take `OCCN1CCN(CCCN2c3ccccc3Sc3ccc(C(F)(F)F)cc32)CC1`: the Potency in [1] was 16.6 µM (active) and 18.4 µM (active); in [5], 16.6 µM (active) and inactive. The Potency entry in assay [3], in assay [4], in assay [8], in [9] and in assay [10] was “inactive” in each case. Besides, the result in [6] and in assay [7] was inactive.
